This note sets out measurements from PubChem BioAssay (EPA / NIEHS).

The structures appear in SMILES notation. Inconclusive results are not listed. Active and inactive are the calls of the source. The calls were made as follows: active = hit-call score of the fitted dose curve at least 0.9, where 1 is the maximum; inconclusive = response in the unintended direction; inactive = score below 0.9.

AR (gene 367), sequence (P10275 whole entry, looked up): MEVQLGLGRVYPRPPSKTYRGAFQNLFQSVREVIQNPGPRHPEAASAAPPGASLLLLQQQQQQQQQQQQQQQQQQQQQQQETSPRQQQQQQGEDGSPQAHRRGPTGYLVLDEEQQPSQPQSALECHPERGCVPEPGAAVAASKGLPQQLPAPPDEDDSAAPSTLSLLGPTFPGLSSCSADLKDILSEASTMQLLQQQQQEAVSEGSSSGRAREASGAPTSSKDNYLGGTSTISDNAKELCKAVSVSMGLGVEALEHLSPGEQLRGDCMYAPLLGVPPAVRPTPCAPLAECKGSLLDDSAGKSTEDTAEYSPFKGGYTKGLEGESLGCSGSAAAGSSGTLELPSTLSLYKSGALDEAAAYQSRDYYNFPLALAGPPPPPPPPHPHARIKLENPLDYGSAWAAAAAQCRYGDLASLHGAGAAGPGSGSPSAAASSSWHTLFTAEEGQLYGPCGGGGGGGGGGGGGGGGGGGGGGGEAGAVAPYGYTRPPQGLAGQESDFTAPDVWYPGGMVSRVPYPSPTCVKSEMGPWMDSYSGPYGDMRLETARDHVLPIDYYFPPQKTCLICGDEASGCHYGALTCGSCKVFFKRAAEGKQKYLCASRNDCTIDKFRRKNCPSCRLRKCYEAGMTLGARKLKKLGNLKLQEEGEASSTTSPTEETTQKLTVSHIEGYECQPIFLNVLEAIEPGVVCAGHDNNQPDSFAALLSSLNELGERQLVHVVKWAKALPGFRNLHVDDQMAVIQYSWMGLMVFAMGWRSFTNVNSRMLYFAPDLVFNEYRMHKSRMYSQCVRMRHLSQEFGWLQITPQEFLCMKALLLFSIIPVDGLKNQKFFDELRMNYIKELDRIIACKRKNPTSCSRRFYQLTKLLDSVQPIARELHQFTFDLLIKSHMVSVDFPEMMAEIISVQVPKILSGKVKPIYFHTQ

For the first assay, the target named is AR (gene 367) (UniProt P10275). As to the kind of experiment: ACEA_AR_agonist_80hr: ACEA Biosciences xCELLigence Real-Time Cell Analysis on Androgen Receptor Agonism for Proliferation (AID 2283783).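 Also: hits increase impedance growth signal above DMSO baseline.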 The method, boiled down:
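22Rv1 human prostate cancer cells were seeded after preconditioning in assay medium and monitored overnight, then dosed in an eight-point 1:4 dilution series from 100 uM (≤0.5% DMSO). Impedance-based growth was read at 80 h, gain-of-signal versus DMSO.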
For `O=c1c(-c2ccc(O)cc2)coc2cc(O)cc(O)c12`, the outcome was inactive.
With `NCc1cccc(C2CCN(C(=O)c3ccc(C#Cc4ccccc4F)o3)CC2)c1`, the compound was classed as inactive.
On to `COc1cc(C(=O)NC2CCN(C)CC2)ccc1Nc1ncc2c(n1)N(C1CCCC1)CC(F)(F)C(=O)N2C`, for which the compound was classed as inactive.
Turning to `O=C(Nc1ccc(Cl)cc1)Nc1ccc(Cl)c(Cl)c1`, the call was inactive.

A further assay has as its target AR (gene 367) (UniProt P10275). Nature of the assay: ACEA_AR_antagonist_80hr: ACEA Biosciences xCELLigence Real-Time Cell Analysis on Androgen Receptor Antagonism for Proliferation (AID 2283787).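 Also: hits lower the impedance growth signal relative to DMSO.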 The method, boiled down: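 Impedance readout (RT-CES), 80 h post-dose; loss-of-signal vs DMSO baseline. 22Rv1 cells in assay medium. Compounds: 8-pt 1:4 series, max 100 uM final, up to 0.5% DMSO; n = 2.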
Consider `CN(C[C@@H](CC[N+]12CCC(C3CCCCC3)(CC1)CC2)c1ccc(Cl)c(Cl)c1)C(=O)c1cc(C(F)(F)F)cc(C(F)(F)F)c1`, for which the AC50 (usually the midpoint of the concentration-response curve, whichever way the signal moves) is 7.24 µM (active).
`O=c1c(-c2ccc(O)cc2)coc2cc(O)cc(O)c12`: the AC50 is 65.1 µM (active).
Turning to `NCc1cccc(C2CCN(C(=O)c3ccc(C#Cc4ccccc4F)o3)CC2)c1`, the AC50 was 23.5 µM (active).
Turning to `Cc1c2ccccc2c(C)c2c1ccc1ccccc12`, the AC50 was 46.5 µM (active).
Turning to `CN(C)c1ccc(C(=C2C=CC(=[N+](C)C)C=C2)c2ccc(N(C)C)cc2)cc1`, the AC50 is 0.167 µM (active).
Still for that read-out and setting: in the case of `COc1cc(C(=O)NC2CCN(C)CC2)ccc1Nc1ncc2c(n1)N(C1CCCC1)CC(F)(F)C(=O)N2C` it was 0.0058 µM (active); in that of `O=C(Nc1ccc(Cl)cc1)Nc1ccc(Cl)c(Cl)c1`, 5.97 µM (active).
